Screening data: PubChem, National Center for Advancing Translational Sciences (NCATS)
Only a selection was taken, and hits are over-represented in it overall.
G9a block = blocks human histone lysine methyltransferase G9a | Potency, µM (series often up to 102 µM), inactives show top-dose activity, negative = inhibition, hits mostly inhibitors | 350,000 compounds, 8.8% hits | G9a H3K9 monomethylation, AlphaScreen, 2 h | Q96KQ7; note: % is set by controls: 0 for no effect and ±100 for the full control effect; nearly all actives have a fitted effect of over 75% in size
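Enzyme 20 nM + cpd, 15 min RT; add b-H3K9 pep 500 nM / SAM 20 uM; 2 h RT; anti-H3K9me1 Ab 0.5 ug/mL + SA donor / anti-rabbit acceptor beads 20 ug/mL each, 10 min; AlphaScreen read.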
Sfp PPTase inh = inhibitors of Bacillus subtilis Sfp phosphopantetheinyl transferase | Q9F4F7 | Biochemical Sfp PPTase activity, qHTS | 310,000 compounds, 3.5% hits | Potency, µM, inactives show largest response in the series, negative = inhibition, most hits filed as inhibitors;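 note: the enzyme is Sfp with the accession as filed and its product quenches rhodamine fluorescence; 0% = enzyme reaction without inhibitor and -100% = no enzyme wells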
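Step 1, compound plus 15 nM Sfp-PPTase, 15 min, room temperature. Step 2, add rhodamine-CoA (5 uM) and BHQ-2-YbbR (12.5 uM). Step 3, read 525/598 nm fluorescence at 0 and 30 min.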
12-LOX inh = inhibitors of human 12S-lipoxygenase ALOX12; P18054; purified 12hLO, xylenol orange hydroperoxide absorbance; Potency, µM (highest dose often 108 µM), inactives show top-dose activity change, negative = inhibition, most hits filed as inhibitors; 580,000 compounds, 1.1% hits; note: % is set by controls: 0 for no effect and ±100 for the full control effect
Target sequence (P18054 whole entry, looked up): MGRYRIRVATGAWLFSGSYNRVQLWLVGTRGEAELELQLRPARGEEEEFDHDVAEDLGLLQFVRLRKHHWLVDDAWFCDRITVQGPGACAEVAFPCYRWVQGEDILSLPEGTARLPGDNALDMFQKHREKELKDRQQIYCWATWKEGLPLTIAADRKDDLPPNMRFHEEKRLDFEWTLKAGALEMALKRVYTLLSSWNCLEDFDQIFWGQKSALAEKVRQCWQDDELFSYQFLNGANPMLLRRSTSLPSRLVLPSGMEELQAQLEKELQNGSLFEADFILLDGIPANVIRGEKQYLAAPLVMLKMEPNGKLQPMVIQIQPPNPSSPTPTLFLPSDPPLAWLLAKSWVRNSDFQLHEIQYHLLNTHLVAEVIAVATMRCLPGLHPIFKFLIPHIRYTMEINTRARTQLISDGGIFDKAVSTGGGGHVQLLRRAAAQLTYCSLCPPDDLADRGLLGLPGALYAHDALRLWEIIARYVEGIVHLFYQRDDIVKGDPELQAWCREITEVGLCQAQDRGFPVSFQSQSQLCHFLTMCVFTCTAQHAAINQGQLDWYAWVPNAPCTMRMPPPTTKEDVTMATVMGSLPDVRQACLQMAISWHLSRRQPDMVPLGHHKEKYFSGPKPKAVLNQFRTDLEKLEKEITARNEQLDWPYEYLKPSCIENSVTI
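Purified human 12hLO (150 nM final) in 25 mM Hepes, 0.01% Triton X-100, pH 7.0 was preincubated 15 min at room temperature with compound. Then 40 uM arachidonic acid was added, 30 min. Hydroperoxide was read by Fe-XO absorbance ratio 573/405 nm.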
Glioma ERSR ind = induces the endoplasmic reticulum stress response in human glioma cells; U87-MG GRP78 promoter luciferase reporter, 16 h; Potency, µM, without a hit: at the top dose activation, most hits filed as activators; 420,000 compounds, 0.02% hits; AID 602332; note: series mostly up to about 76 µM; % of control where 0% means no effect; nearly all actives have a fitted effect of over 35% in size
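Stably transfected U87-MG human glioma cells carrying a GRP78-based luminescent sensor were seeded at 1000 cells/well, pin-dosed with compounds and incubated 16 h. Luciferase reagent was then added, and end-point luminescence was read after 10 min at room temperature.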
VDR inh = inhibitors of human vitamin D receptor. 400,000 compounds, 0.93% hits. Potency, µM, for the others: max response, negative = inhibition, most hits filed as inhibitors. AID 504847. VDR-SRC2-3 peptide fluorescence polarization, 2 h; note: % is set by controls: 0 for no effect and ±100 for the full control effect
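Fluorescence polarization assay of small-molecule disruption of VDR binding to coregulator peptide SRC2-3. Compounds and controls pin-transferred, then read after 2 h incubation at ambient room temperature.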
Numbers without * were called inactive; ? = inconclusive; . = no result given; ! = not active in a repeat; [ ] = remark or other dose. Calls come from the whole dose curve; as a rule, active = well fitted curve in the direction sought with a large enough effect; inconclusive = small, poorly fitted or top-dose-only effect, or another doubt; inactive = no such curve, though single readings can be large; an effect the other way counts as inactive or inconclusive. Potency is the fitted concentration of half-maximal effect.

SMILES	G9a block	Sfp PPTase inh	12-LOX inh	Glioma ERSR ind	VDR inh
COc1ccccc1N1C(=O)NC(=O)/C(=C\c2cnn(-c3ccccc3)c2)C1=O	8.9µM*	32µM*	?	-10%	?
CNC(=O)Oc1ccc2ncccc2c1	45µM*	2%	-7%	-2%	-7%
CCOC(=O)c1c(NC(=O)C(c2ccccc2)c2ccccc2)sc2c1C1CCN2CC1	50µM*	?	?	-3%	17%
CCOC(=O)c1ccc(N2C(=O)CC(N3CC=C(c4ccc(F)cc4)CC3)C2=O)cc1 (stereo not drawn)	3.2µM*	32µM*	?	-1%	-2%
CC(C)(C)c1cn(C[C@H]2CC3CCN2C[C@@H]3C(=O)NCc2ccc3c(c2)OCO3)nn1 (stereo partly drawn)	.	.	7%[176 µM]	.	.
Cc1cc(/C=C2\C(=O)NC(=O)N(Cc3ccccc3)C2=O)c(C)n1C1CC1	.	-7%	?	-2%	2%
O=[S+]1([O-])NC2(CCN(Cc3ccccn3)C2)COc2ccncc21 (stereo not drawn)	.	.	31%	.	.
CCOC(=O)c1c(NC(NC(=O)CF)C(Cl)(Cl)Cl)sc2c1CCCC2 (stereo not drawn)	45µM*	-23%	?	-3%	45µM*
CC(=O)NC(Cc1ccc(N(CCCl)CCCl)cc1)C(=O)NC(CC(C)C)C(=O)O (stereo not drawn)	50µM*	?	-18%	-2%	-17%
Cc1ccc2cc3c(ccc4ccccc43)c3c2c1CC3	?	50µM*	5%	8%	-2%
Cc1o[nH]c(=O)c1C[C@H](N)C(=O)O	.	79µM*!	?	-1%	15%
O=C1CC2(CCN(Cc3ccccn3)C2)Nc2ccccc2N1 (stereo not drawn)	.	.	87%	.	.
CCCOc1ccc(C(=O)NC(=S)N2C[C@H]3C[C@H](C2)c2cccc(=O)n2C3)cc1	11µM*	45µM*	-22%	4%	-18%
N[C@@H](Cn1oc(=O)[nH]c1=O)C(=O)O	10µM*!	45µM*	?	-5%	-6%
CN1CCC2(CC1)C(C#N)=C(N)NC(S)=C2C#N	6.3µM*	-26%	-17%	-3%	-19%
COc1ccc(N2C(=O)CS(=O)C(c3ccccc3)C2=O)cc1 (stereo not drawn)	0.71µM*	1.6µM*	?	3%	35µM*
COc1ccc2c(c1O)-c1cc(O)cc3c1[C@@H](C2)N(C)CC3	?	-3%	-2%	-4%	3%
COc1ccccc1NC(=O)Oc1cccc(OC(=O)c2ccccc2)c1	71µM*	7%	-13%	3%	-5%
NCCc1ccc(OCc2ccccc2)cc1	.	.	6%	.	.
CC[C@@]1(O)C(=O)OCc2c1cc1n(c2=O)Cc2cc3c(O)cccc3nc2-1	2.5µM*	?	.	-3%	10%
O=C1CO[C@H]2CN(Cc3ncc[nH]3)C[C@H]2N1Cc1cccnc1	.	.	68%[176 µM]	.	.
NC(CCP(=O)(O)O)C(=O)O (stereo not drawn)	-11%[59 µM]	50µM*	6%	-3%	0%
COc1cccc(-n2c(CN3CCN(C)CC3)nc3ccc([N+](=O)[O-])cc3c2=O)c1	?	7.9µM*	11%	-3%	-7%
Clc1ccc(CNCCc2ccc3c(c2)OCO3)cc1	79µM*	?	4.5µM*	-3%	-11%
CC(=O)Nc1ccc2n(c1=O)C[C@H]1C[C@@H]2CN(C(=O)c2ccccn2)C1	.	.	3%[176 µM]	.	.
SMILES	G9a block	Sfp PPTase inh	12-LOX inh	Glioma ERSR ind	VDR inh
O=C1NC(=O)N(CCc2ccc(F)cc2)C(=O)/C1=C/c1ccco1	10µM*	50µM*	?	-6%	39%
Cc1ncc2c(n1)C[C@@H]1CC[C@H]2N1C(=O)c1cnccn1	.	.	30%	.	.
O=C(NCC1CC1)c1cn(C2CNC2)nn1	.	.	23%	.	.
CCOc1cc(/C=C(\C#N)C(=O)NCC2CCCO2)ccc1OCC(N)=O (stereo not drawn)	50µM*	1%	?	-1%	-26%
COc1ccc(C=C2C(=O)N(C)C(=O)N(C)C2=O)cc1COc1ccc(NC(C)=O)cc1	45µM*	40µM*	0%	-4%	4%
CNc1oc(-c2ccc(C)cc2)nc1P(=O)(OC)OC	.	.	-9%	.	.
CCCCCCCCCCCCOCCOCCOCCOCCOCCOCCOCCOCCOCCO	-1%[12.7 µM]	71µM*	.	17%	-9%
Cl.Cl.Cl.Cl.Cl.Cl.N.N.N.N.NNNNN.NNNNN.O.O.[Ru].[Ru].[Ru]	.	50µM*	4%	-7%	?
COc1ccccc1N1C(=O)NC(=O)/C(=C/c2ccc3c4c(cccc24)CC3)C1=O	8.9µM*	11µM*	50µM*	4%	50µM*
C=CCN(C)C[C@H]1CN2CC[C@H]1C[C@@H]2CNC(=O)Nc1cccc(C#N)c1	.	.	61%[176 µM]	.	.
O=C(O)CN1CCC[C@]2(C(=O)O)CN(Cc3ccncc3)CC[C@@H]12	.	.	45%	.	.
CC(C)NC(=O)N1CCC2(CC1)c1nccn1-c1ccccc1CN2C	.	.	43%	.	.
CC1c2cccn2-c2ccccc2CN1C(=O)Nc1ccc(F)cc1F (stereo not drawn)	.	.	-24%	.	.
CCn1c(O)c(C(=O)CC2NCCc3ccccc32)c(=O)n(CC)c1=S (stereo not drawn)	?	45µM*	.	-5%	-4%
CC(C)C1CN2CCCC2CN1 (stereo not drawn)	.	.	-29%[12.5 µM]	.	.
CCN(CC)C(=O)c1ccc(NC(=O)CSc2ccc3ccccc3n2)cc1	.	.	-22%	.	.
O=C(O)c1ccc(-n2c(O)c(/C=C3\C=Nc4ccccc43)c(=O)[nH]c2=O)cc1	45µM*	-4%	?	-1%	-16%
Cc1nn(C)cc1C1SCC(=O)Nc2c1c(C)nn2-c1ccccc1 (stereo not drawn)	.	.	5%	.	.
C#CCOc1cccc(C2SCC(=O)Nc3c2c(C)nn3-c2ncnc3nc[nH]c23)c1 (stereo not drawn)	.	.	-3%	.	.
COc1ccc(NC(=O)N2[C@H]3CC[C@@H]2c2cnc(-c4ccc(F)cc4)nc2C3)cc1OC	.	.	-11%	.	.
CN(CCc1ccccc1)Cc1c[nH]c2ccccc12	3.2µM*	6%	?	-4%	-12%
COC(=O)CSc1nc2sc3c(c2c(=O)n1C1CCCCC1)CCN(C)C3	45µM*	56µM*	.	.	.
Cn1ccnc1P(=S)(c1nccn1C)N1CCOCC1	?	?	?	-4%	?
NC(Cc1nc2ccccc2[nH]1)c1ccc(Cl)cc1 (stereo not drawn)	40µM*	19%	?	1%	1%
COCCNCCOc1ccc(C(C)(C)c2ccccc2)cc1	11µM*	-23%	-25%	-1%	4%
CCc1ccc(N2C(=O)NC(=O)/C(=C/c3cccn3CCOc3ccc(C)cc3)C2=O)cc1	22%[59 µM]	0%	?	7%	17%
O=C1Nc2ccccc2CC12CCCN2Cc1ccccn1 (stereo not drawn)	.	.	-13%[6.33 µM]	.	.
Cc1cc(Br)ccc1N1C(=O)CC(=O)NC1=O	8%[59 µM]	-19%	45µM*	-3%	-29%
